Assay outcomes deposited in PubChem by several laboratories.
Hits are enriched below; roughly 12% of the tested compounds scored in any of these assays.
Calpain2 inh: inhibitors of pig calpain II, primary screen, biochemical, fluorogenic peptide substrate, 1536-well | purified calpain II, 30 min | inhibition, % at 16 µM | 0.37% of 220,000 active | AID 1236, 2008;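 active = inhibition above about 50%, limit read from the data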
WT yeast gro inh: growth inhibition of WT strain, primary screen, mitochondrial fusion inhibitor project, WT and mutant strains, chemical genetic. inhibition, % at 10 µM. AID 1362, 2008. mitochondrial fusion phenotypic screen. 2.1% of 190,000 active; in the data active = inhibition above about 58%; tested in S. cerevisiae
L major viab: Leishmania major promastigote growth inhibition, primary screen. Leishmania major promastigotes, resazurin fluorescence viability. inhibition, % at 10 µM. 9% of 200,000 active; in the data active = inhibition above about 50%;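 note: promastigotes grown with compound for 44 hours at 28 °C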
ROMK mod: ROMK potassium channel modulators, primary screen, cell-based, thallium flux, MLSMR library | ATP-sensitive inward rectifier potassium channel 1 (Homo sapiens), P48048 | Tet-inducible ROMK, thallium flux fluorescence; actives lie on both sides | B-score at 10 µM | 2% of 130,000 active | AID 1918, 2009;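 active = signal ratio slope over the read window, or its plate-corrected B-score, at least 3 SD from the plate mean, either direction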;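 note: B-score of the F/F0 ratio slope over 7 to 12 s after thallium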
KCC2 mod: KCC2 cotransporter modulators, thallium flux, primary screen, cell-based, HEK293 KCC2, FluoZin-2 fluorescence, MLSMR. KCC2 cells, thallium flux FluoZin-2 fluorescence. B-score of Tl+ flux slope (higher = more flux/activation; lower = inhibition) at 10 µM. 2.2% of 190,000 active. AID 1456, 2008;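 active = thallium flux slope and its plate-corrected score both differing from the plate sample mean at a set confidence after two filtering rounds, in either direction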;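 note: slope of fluorescence scaled to starting intensity during 10 to 20 s after thallium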
Of the large screens only hits and unclear results are named; the others gave an inactive call.

COc1ccccc1NC(=O)CN1CCN(Cc2ccccc2)CC1	none (no result: ROMK mod, KCC2 mod)
COCCOC(=O)C1=C(C)OC(N)=C(C#N)C1c1ccc2c(c1)OCO2 (stereo not drawn)	none
COC(=O)c1cc2sccc2n1Cc1nc(-c2cccc(Cl)c2)oc1C	L major viab 64 (no result: ROMK mod)
COc1cc(C2SCC(=O)N2c2c(C)n(C)n(-c3ccccc3)c2=O)ccc1O (stereo not drawn)	none (no result: WT yeast gro inh, L major viab)
CCN1CCCC1CNC(=O)c1ccc(Sc2ccc(F)cc2)c([N+](=O)[O-])c1 (stereo not drawn)	L major viab 100.3
CCNC(=S)N(Cc1ccco1)Cc1cc2cc3c(cc2[nH]c1=O)OCCO3	none
OC(COCC(F)(F)C(F)(F)C(F)(F)C(F)F)Cn1c2ccccc2c2ccccc21 (stereo not drawn)	WT yeast gro inh 91, L major viab 86
c1ccc(-c2noc(CN3CCc4sccc4C3)n2)cc1	none
CCC(=O)NC(=S)N1CCN(c2ccc([N+](=O)[O-])cc2Cl)CC1	none (no result: ROMK mod)
O=C(c1ccccc1)c1ccc(Sc2ccc([N+](=O)[O-])cc2)cc1	none (no result: WT yeast gro inh, L major viab)
COc1ccc(C2C(C(=O)OC3CCCCC3)=C(C)Nc3nnnn32)c(OC)c1OC (stereo not drawn)	L major viab 91
Cc1cc(OCCN2CCCCCC2)ccc1[N+](=O)[O-]	L major viab 92 (no result: ROMK mod)
O=C(CCS(=O)(=O)Cc1ccc(Cl)cc1)NCCCN1CCOCC1	L major viab 89
COCCCNC(=O)c1cc(C)nn1-c1ccccc1	none (no result: WT yeast gro inh, L major viab, ROMK mod)
COc1cc(/C=N/NC(=O)c2cccnc2)ccc1OS(=O)(=O)c1cc(C)ccc1C	L major viab 97
Cc1ccc(CN2CCc3c(OCC(=O)Nc4cccc(C)c4C)cccc3C2=O)cc1	L major viab 97
O=C(c1ccc(NS(=O)(=O)c2ccc3c(c2)OCCO3)cc1)N1CCCCC1	none (no result: WT yeast gro inh, L major viab, ROMK mod)
O=C(/C=C/c1cccc(Cl)c1)c1nc2ccccc2[nH]1	L major viab 100
S=C(Nc1ccc(Cl)cc1)c1nc2ccccc2[nH]1	L major viab 87.6, KCC2 mod 29.6
O=C1c2ccc(Br)cc2C(=O)N1c1ccc(Cc2ccncc2)cc1	Calpain2 inh 88 (no result: KCC2 mod)
CCCc1nc2ccccc2n2cc3c(=O)n(C)c(=O)n(C)c3c12	none (no result: Calpain2 inh, WT yeast gro inh, ROMK mod)
COc1cccc(/C=N/NC(=S)NCc2ccco2)c1OC	none (no result: WT yeast gro inh, L major viab)
COc1ccccc1C1CC(c2ccc(C)cc2)Nc2ncnn21 (stereo not drawn)	none (no result: ROMK mod)
Cc1c(C#N)c2ccccc2n1CC(=O)NCCc1c[nH]c2ccccc12	none (no result: ROMK mod, KCC2 mod)
Cc1[nH]c(-c2ccccn2)nc(=S)c1Cl	ROMK mod 3.5, KCC2 mod 63 (no result: WT yeast gro inh, L major viab)
Cc1cc(OCC(=O)N2CCCCCC2)ccc1[N+](=O)[O-]	none (no result: ROMK mod)
C=CCSc1nnc(CNC(=O)c2ccccc2C)n1C(C)C	none
N#C/C(=N\Nc1ccccc1)C(=N)N1CCCCCC1	none (no result: WT yeast gro inh, L major viab, ROMK mod)
C=CCn1c(COc2ccc(Cl)cc2)nnc1SCC(=O)c1c(N)n(C)c(=O)n(C)c1=O	none
COc1cc(NC(=O)CSc2cc(C)c3cc(C)cc(C)c3n2)c(C(=O)O)cc1OC	none (no result: WT yeast gro inh, L major viab, ROMK mod)
CCOC(=O)C(C(=O)Nc1nccs1)C1CCCCC1 (stereo not drawn)	L major viab 52 (no result: ROMK mod)
CCCN(C#N)c1nc(NCC)nc(NC(C)C)n1	Calpain2 inh 52 (no result: KCC2 mod)
CCn1c(=O)c2c(n3cnnc13)-c1ccccc1CC21CCCCC1	none (no result: ROMK mod)
CCOCC(=O)N1CCC(Cc2ccccc2)CC1	none
Cc1cc(C=C2C(=O)c3ccccc3C2=O)c(C)n1-c1ccc(Cl)cc1	none (no result: ROMK mod, KCC2 mod)
CCOC(=O)N1CCC(=NNc2ccnc3cc(Cl)ccc23)CC1	L major viab 61
COC(=O)C(Nc1ccccc1Cl)(c1cc(C)c(O)c(C)c1)C(F)(F)F (stereo not drawn)	Calpain2 inh 52, WT yeast gro inh 90 (no result: ROMK mod)
Cc1ccc(NC(=O)c2ccc([N+](=O)[O-])o2)cc1S(=O)(=O)N1CCOCC1	L major viab 99.3
CCCCCCCCCCCC(=O)NC1CCS(=O)(=O)C1 (stereo not drawn)	none
CN1CCN(c2ccccc2NS(=O)(=O)c2ccc3c(c2)CCN3C(=O)C2CCC2)CC1	none (no result: Calpain2 inh, WT yeast gro inh, ROMK mod)
Cc1ccc(NC(=S)NCc2ccc3[nH]c4c(c3c2)CCCC4)cc1	WT yeast gro inh 73
C/C(=N\OC(=O)c1ccccc1F)c1nccs1	none (no result: ROMK mod, KCC2 mod)
CC(C)(C)NC(=O)c1cccc(NC(=O)CSc2ccccc2)c1	L major viab 77.5 (no result: ROMK mod)
Cn1c(N2CCOCC2)c(/C=N/OC(=O)c2ccc(F)cc2)c2ccccc21	L major viab 100 (no result: ROMK mod)
CC(C)(C)Nc1nc2ccc([N+](=O)[O-])cc2o1	none (no result: WT yeast gro inh, L major viab, ROMK mod)
COc1cc(/C=N/O)cc(Br)c1OCc1ccc(Cl)cc1	none
COC(=O)c1sc(NC(=O)/C=C/c2ccccc2Cl)nc1C	none
COCc1cccc(N2C(=O)CC(C3C=C(C)C4C(=O)N(c5cccc(COC)c5)C(=O)C4C3)C2=O)c1 (stereo not drawn)	none
O=C(COC(=O)c1ccccc1Nc1cccc(C(F)(F)F)c1)NCc1ccco1	none (no result: ROMK mod, KCC2 mod)
CC1CCN(CCCOc2ccc(OCc3ccccc3)cc2)CC1	L major viab 100 (no result: KCC2 mod)
CN(c1ccccc1)S(=O)(=O)c1ccc(C(=O)N2CCc3ccccc3C2)cc1	L major viab 96
O=C(Cc1ccc(Cl)cc1)NC(=S)Nc1ccccc1N1CCOCC1	WT yeast gro inh 62 (no result: ROMK mod)
COCCN(CCOC)S(=O)(=O)c1ccc(C(=O)Nc2nnc(C)o2)cc1	none (no result: ROMK mod)
O=S(=O)(c1cnc[nH]1)N1CCc2ccccc21	L major viab 61 (no result: ROMK mod)
O=C(N/N=C/c1ccncc1)c1cccc(NC(=O)c2ccccc2Cl)c1	L major viab 62
Cc1oc(-c2cc(F)ccc2F)nc1CN1CCN(c2ncnc3ccccc23)CC1	none
CC(NCc1ccc(S(N)(=O)=O)cc1)C(=O)Nc1cccc(Cl)c1 (stereo not drawn)	none (no result: WT yeast gro inh, L major viab, ROMK mod)
Cc1ccc(S(=O)(=O)c2nc(Nc3nccs3)sc2Cl)cc1	WT yeast gro inh 62.0 (no result: ROMK mod)
Cc1nnc(Oc2ccccc2F)c2ccccc12	Calpain2 inh 61 (no result: ROMK mod)
O=C(Cc1cccs1)N(Cc1ccco1)C1(C(=O)NC2CCCCC2)CCCCC1	none
CC(CNC(=S)Nc1cc(F)cc(F)c1)CSc1ccc(Cl)cc1 (stereo not drawn)	none (no result: ROMK mod)
Clc1ccccc1OCCCCN1CCCC1	L major viab 96
O=C(CSc1nc2ccccc2s1)N1N=C(c2cccs2)CC1c1ccc(F)cc1 (stereo not drawn)	none
CCOC(=O)C1CCN(Cc2ccc(F)c(Br)c2)CC1	L major viab 77 (no result: ROMK mod)
